Assay results as given in the supplement of paper PMC12494721.
Where a name gives a salt, the structure may show the parent alone.

Columns and labels:
Conditions in all cases: incubation time: 27 h, anaerobic, 37 °C;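 for the amine columns active = adjusted P below 0.05 in both replicates with a change the same way and a mean fold change under 0.8 or over 1.25; inactive = the rest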
[1] = test system: Clostridium sporogenes DSM 1664; assay: growth (OD595) fold change vs plate DMSO controls (fold change (ratio)); higher = more growth
How it was run: (§1)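 After 27 h at 37 °C under anaerobic conditions, 96-well cultures in mGAM were shaken and read at 595 nm. The readings were blank-subtracted, corrected for compound background using 20 µM compound solutions in water, and converted to OD with a calibration factor of 5. Growth is defined as the fold change over the median of DMSO controls on each plate. Fold changes above 1.5 were set to NA, and each value is the mean of 2 biological replicates.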

[2] = test system: Escherichia coli IAI1; assay: as above
How it was run: as §1

[3] = test system: Klebsiella aerogenes DSM 30053; assay: as above
How it was run: as §1

[4] = test system: Ruminococcus gnavus DSM 108212; assay: as above
How it was run: as §1

[5] = test system: Klebsiella aerogenes DSM 30053; assay: fold change of Histamine concentration vs plate DMSO controls (fold change (ratio)); higher = more amine produced, active = hit call of the paper (significant change in both replicates, either direction)
How it was run: (§2)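 Each value is the fold change relative to DMSO-only wells on the same plate. Four gut bacterial strains were grown anaerobically in mGAM at 37 °C for 27 h in 80 µL wells, starting at OD 0.1 before a 1:1 dilution, with compounds at 20 µM final (sweeteners 50 µM). Whole cultures were extracted with cold acetonitrile/methanol containing 0.1% formic acid, centrifuged, and amines were quantified by LC–triple-quadrupole MS (dynamic MRM) against external calibration curves with within-batch drift correction. Values are means of 2 biological replicates.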

[6] = test system: Clostridium sporogenes DSM 1664; assay: fold change of Tryptamine concentration vs plate DMSO controls (fold change (ratio)); higher = more amine produced, active = hit call of the paper (significant change in both replicates, either direction)
How it was run: as §2

[7] = test system: Ruminococcus gnavus DSM 108212; assay: as above
How it was run: as §2

[8] = test system: Escherichia coli IAI1; assay: fold change of Putrescine concentration vs plate DMSO controls (fold change (ratio)); higher = more amine produced, active = hit call of the paper (significant change in both replicates, either direction)
How it was run: as §2

[9] = test system: Klebsiella aerogenes DSM 30053; assay: as above
How it was run: as §2

[10] = test system: Escherichia coli IAI1; assay: fold change of Cadaverine concentration vs plate DMSO controls (fold change (ratio)); higher = more amine produced, active = hit call of the paper (significant change in both replicates, either direction)
How it was run: as §2

[11] = test system: Klebsiella aerogenes DSM 30053; assay: as above
How it was run: as §2

[12] = test system: Ruminococcus gnavus DSM 108212; assay: fold change of 2-Phenylethylamine concentration vs plate DMSO controls (fold change (ratio)); higher = more amine produced, active = hit call of the paper (significant change in both replicates, either direction)
How it was run: as §2

Compound | growth [1] | growth [2] | growth [3] | growth [4] | fold change of Histamine concentration [5] | fold change of Tryptamine concentration [6] | fold change of Tryptamine concentration [7] | fold change of Putrescine concentration [8] | fold change of Putrescine concentration [9] | fold change of Cadaverine concentration [10] | fold change of Cadaverine concentration [11] | fold change of 2-Phenylethylamine concentration [12]
Clc1ccc(C(Cn2ccnc2)OCc2ccsc2Cl)c(Cl)c1 (configuration not stated) [Tioconazole] (20 µM) | 1.21 | 0.866 | 0.838 | 0.0103 | 1.05 (inactive) | 0.957 (inactive) | 0.26 (active) | 1.01 (inactive) | 1.01 (inactive) | 0.982 (inactive) | 0.997 (inactive) | 0.275 (active)
COc1ccc(CN2CCN(C(c3ccc(F)cc3)c3ccc(F)cc3)CC2)c(OC)c1OC [Lomerizine dihydrochloride] (20 µM) | 1.02 | 1.08 | 1.04 | 0.769 | 0.983 (inactive) | 1.08 (inactive) | 0.781 (inactive) | 1.09 (inactive) | 1.01 (inactive) | 0.984 (inactive) | 1.01 (inactive) | 0.87 (inactive)
COc1cnc(NS(=O)(=O)c2ccc(N)cc2)nc1 [Sulfameter] (20 µM) | 0.997 | 0.976 | 0.981 | 1.35 | 1.01 (inactive) | 0.945 (inactive) | 1.03 (inactive) | 1.01 (inactive) | 0.996 (inactive) | 1.03 (inactive) | 0.987 (inactive) | 1.01 (inactive)
CN1CCCN=C1/C=C/c1cccs1 [Pyrantel tartrate] (20 µM) | 1.14 | 1.04 | 1.1 | 1.04 | 0.952 (inactive) | 1.02 (inactive) | 1.08 (inactive) | 1.04 (inactive) | 1 (inactive) | 1.03 (inactive) | 1.02 (inactive) | 1.01 (inactive)
CO[C@H]1/C=C/O[C@@]2(C)Oc3c(C)c(O)c4c(O)c(c5c(nc6cc(C)ccn65)c4c3C2=O)NC(=O)/C(C)=C\C=C\[C@H](C)[C@H](O)[C@@H](C)[C@@H](O)[C@@H](C)[C@H](OC(C)=O)[C@@H]1C [Rifaximin] (20 µM) | 0.00823 | 0.438 | 0.844 | 0.306 | 1.15 (inactive) | 0.0445 (active) | 0.144 (active) | 0.996 (inactive) | 0.651 (active) | 1.53 (active) | 1.04 (inactive) | 0.149 (active)
C=CCN1CCCC1CNC(=O)c1cc2nn[nH]c2cc1OC (configuration not stated) [Alizapride hydrochloride] (20 µM) | 1.09 | 1.01 | 1.05 | 1.09 | 1 (inactive) | 0.964 (inactive) | 1.02 (inactive) | 0.994 (inactive) | 0.988 (inactive) | 0.998 (inactive) | 0.99 (inactive) | 1 (inactive)
CNCc1cc(-c2ccccc2F)n(S(=O)(=O)c2cccnc2)c1 [Vonoprazan] (20 µM) | 1.08 | 0.967 | 0.975 | 1.04 | 1.04 (inactive) | 1 (inactive) | 1.02 (inactive) | 0.503 (inactive) | 1 (inactive) | 0.483 (inactive) | 0.982 (inactive) | 0.999 (inactive)
COc1ccccc1N1CCN(CCCCNC(=O)c2ccc3ccccc3c2)CC1 (20 µM) | 0.826 | 0.976 | 0.969 | 0.893 | 0.972 (inactive) | 1.13 (inactive) | 1.08 (inactive) | 1.04 (inactive) | 0.962 (inactive) | 0.795 (inactive) | 1.02 (inactive) | 1.3 (inactive)
NS(=O)(=O)c1cc2c(cc1C(F)(F)F)NC(Cc1ccccc1)NS2(=O)=O (configuration not stated) [Bendroflumethiazide] (20 µM) | 0.897 | 1.01 | 1.06 | 1.05 | 0.915 (inactive) | 0.993 (inactive) | 0.993 (inactive) | 0.977 (inactive) | 0.971 (inactive) | 0.959 (inactive) | 1 (inactive) | 0.957 (inactive)
COC(=O)Nc1nc2cc(C(=O)c3ccc(F)cc3)ccc2[nH]1 [Flubendazol] (20 µM) | 0.949 | 1.04 | 1.12 | 1.04 | 0.979 (inactive) | 1 (inactive) | 0.934 (inactive) | 0.943 (inactive) | 1.02 (inactive) | 0.956 (inactive) | 1.01 (inactive) | 0.919 (inactive)
Nc1ccc(S(=O)(=O)NC(=O)c2ccccc2)cc1 [Sulfabenzamide] (20 µM) | 1.18 | 1.07 | 1.05 | 1.1 | 0.998 (inactive) | 1.07 (inactive) | 1.04 (inactive) | 0.947 (inactive) | 0.991 (inactive) | 0.967 (inactive) | 1.01 (inactive) | 1.09 (inactive)
CCNC(=O)CCC/C=C\C[C@@H]1[C@@H](/C=C/[C@@H](O)CCc2ccccc2)[C@H](O)C[C@@H]1O [Bimatoprost] (20 µM) | 1.07 | 1.06 | 1.02 | 1 | 1.05 (inactive) | 1.02 (inactive) | 0.954 (inactive) | 1.02 (inactive) | 1.03 (inactive) | 1.04 (inactive) | 0.997 (inactive) | 0.919 (inactive)
CCN(CC)C(=O)Nc1ccc(OCC(O)CNC(C)(C)C)c(C(C)=O)c1 (configuration not stated) [Celiprolol hydrochloride] (20 µM) | 1.03 | 0.981 | 0.953 | 0.712 | 1.09 (inactive) | 0.988 (inactive) | 1.02 (inactive) | 1 (inactive) | 1.01 (inactive) | 1.02 (inactive) | 0.988 (inactive) | 1.04 (inactive)
O=C(O)Cc1csc(-c2ccc(Cl)cc2)n1 [Fenclozic acid] (20 µM) | 1.01 | 0.949 | 0.979 | 1.1 | 1.05 (inactive) | 1 (inactive) | 1.05 (inactive) | 1.01 (inactive) | 0.985 (inactive) | 0.986 (inactive) | 0.977 (inactive) | 1.1 (inactive)
CC(CCc1ccccc1)NCC(O)c1ccc(O)c(C(N)=O)c1 (configuration not stated) [Labetalol hydrochloride] (20 µM) | 1.09 | 0.963 | 0.974 | 0.85 | 0.944 (inactive) | 1 (inactive) | 0.967 (inactive) | 1.01 (inactive) | 0.996 (inactive) | 0.923 (inactive) | 1 (inactive) | 0.939 (inactive)
NC(=O)c1ncn([C@@H]2O[C@H](CO)[C@@H](O)[C@H]2O)c1O [Mizoribine] (20 µM) | 0.99 | 1.06 | 1.06 | 1 | 0.951 (inactive) | 1.02 (inactive) | 1.01 (inactive) | 1.02 (inactive) | 1.02 (inactive) | 0.997 (inactive) | 1.01 (inactive) | 0.982 (inactive)
Nc1ccc(C(=O)NCC(=O)O)cc1 [Aminohippuric acid] (20 µM) | 0.256 | 0.163 | 0 | 0.295 | 0.944 (inactive) | 0.982 (inactive) | 1.03 (inactive) | 1.04 (inactive) | 1.01 (inactive) | 0.988 (inactive) | 1.01 (inactive) | 1.03 (inactive)
COc1c2occc2c(OC)c2c(=O)cc(C)oc12 [Khellin] (20 µM) | 0.981 | 0.994 | 1.03 | 1.11 | 1.06 (inactive) | 1 (inactive) | 1.04 (inactive) | 1 (inactive) | 1.01 (inactive) | 1.02 (inactive) | 0.992 (inactive) | 1.09 (inactive)
CC(=O)N(CC(O)CN(C(C)=O)c1c(I)c(C(=O)NCC(O)CO)c(I)c(C(=O)NCC(O)CO)c1I)c1c(I)c(C(=O)NCC(O)CO)c(I)c(C(=O)NCC(O)CO)c1I (configuration not stated) [Iodixanol] (20 µM) | 0.85 | 0.989 | 1.03 | 1.01 | 0.962 (inactive) | 1.02 (inactive) | 0.886 (inactive) | 1.04 (inactive) | 1 (inactive) | 0.988 (inactive) | 0.991 (inactive) | 0.815 (inactive)
CC(=O)O[C@]1(C(C)=O)CC[C@H]2[C@@H]3C=C(Cl)C4=CC(=O)CC[C@]4(C)[C@H]3CC[C@@]21C [Chlormadinone acetate] (20 µM) | 1.01 | 1 | 0.994 | 0.974 | 1.04 (inactive) | 0.965 (inactive) | 0.931 (inactive) | 1.04 (inactive) | 1.02 (inactive) | 1.02 (inactive) | 0.995 (inactive) | 0.895 (inactive)
OC(CNCC(O)C1CCc2cc(F)ccc2O1)C1CCc2cc(F)ccc2O1 (configuration not stated) [Nebivolol hydrochloride] (20 µM) | 1.15 | 0.992 | 0.992 | 0.785 | 1.03 (inactive) | 0.94 (inactive) | 0.882 (inactive) | 1.03 (inactive) | 1.01 (inactive) | 0.955 (inactive) | 0.998 (inactive) | 0.879 (inactive)
